# This excerpt belongs to a sample that is enriched for hits.
# CD40 NFkB inh: CD40 pathway inhibition in BL2 cells; 83,000 compounds, 0.94% hits; inhibition, % at 10 µM; BL2 NF-kB luciferase reporter, CD40L-induced, 4 h; AID 1053188;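 active = mean inhibition of at least 50% with a set share of replicates also reaching that level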;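 also: 0% = neutral control wells and 100% = IKK inhibitor VII at 50 µM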
# Active calls of the source: *; + = active, no number; [ ] = dose if it differs, or a comment.
SMILES,CD40 NFkB inh
CCCNC(=O)Nc1ccc2c(c1)C(=O)N(C)C[C@H](OC)[C@H](C)CN(C)[C@H](C)CO2,-2[25 µM]
COc1ccc(S(=O)(=O)Nc2ccc3c(c2)CC(=O)N([C@H](C)CO)C[C@H](C)[C@H](CN(C)C(=O)Nc2c(C)noc2C)O3)cc1,-2[25 µM]
O=C(C1CCC1)N1C[C@H]2[C@@H](c3ccccc31)[C@H](CO)N2S(=O)(=O)c1ccccc1,1[25 µM]
CCc1nc(N)c(C#N)c(-c2cccc3ccccc23)c1C,4
COc1ccccc1NC(=O)c1ccccc1NC(=O)c1ccccn1,1
O=C(C1CCC1)N1CCc2cc(S(=O)(=O)N3CCCCC3)ccc21,+
CO[C@@H](C(=O)N(C)C[C@@H]1OCc2ccccc2-c2ccccc2C(=O)N([C@H](C)CO)C[C@@H]1C)c1ccccc1,-15[25 µM]
CCC(=O)NC[C@@H]1[C@@H](c2ccc(C3=CCCCC3)cc2)[C@@H](CO)N1C(=O)C1CC1,-5
